According to PubChem BioAssay (NCATS):
Records with an inconclusive call do not appear. Activity calls are given as the source filed them. Unless noted, the call rests on the fitted dose curve; in most records, active means well fitted curve in either direction with a large enough effect (not every such curve was filed as active); inconclusive means small, poorly fitted or top-dose-only effect, or another doubt; inactive means flat fitted curve, though single readings scatter.

Legend:
[1] = molecular target: Lysosomal acid glucosylceramidase (Homo sapiens) (UniProt P04062); assay: Glucocerebrosidase-p2 (AID 348; in the data active means potency below about 10 µM; further: potency means the concentration at half of the fitted maximal effect); details: purified GBA, blue fluorogenic substrate, 40 min
Sequence of Lysosomal acid glucosylceramidase (Homo sapiens) (P04062 whole entry, looked up): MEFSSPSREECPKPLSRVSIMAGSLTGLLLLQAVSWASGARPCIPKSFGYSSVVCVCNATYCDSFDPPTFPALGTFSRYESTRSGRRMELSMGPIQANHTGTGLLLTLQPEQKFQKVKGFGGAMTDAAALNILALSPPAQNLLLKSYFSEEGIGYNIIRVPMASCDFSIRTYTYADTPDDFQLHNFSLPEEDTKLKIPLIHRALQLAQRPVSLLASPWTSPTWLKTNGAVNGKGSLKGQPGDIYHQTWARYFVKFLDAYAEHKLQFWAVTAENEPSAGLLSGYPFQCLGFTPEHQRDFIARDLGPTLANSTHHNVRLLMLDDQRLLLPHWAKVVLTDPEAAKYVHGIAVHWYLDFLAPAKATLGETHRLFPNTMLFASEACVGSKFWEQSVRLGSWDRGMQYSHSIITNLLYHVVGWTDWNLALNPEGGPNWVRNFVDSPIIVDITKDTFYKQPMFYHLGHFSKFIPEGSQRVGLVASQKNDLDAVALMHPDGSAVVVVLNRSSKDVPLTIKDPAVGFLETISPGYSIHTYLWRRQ
In short: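 Normal human glucocerebrosidase (0.2 nM) with blue fluorogenic substrate (80 uM final) in citrate/phosphate pH 5.9 with 10mM sodium taurocholate, 0.01% tween-20; 40 min RT, NaOH/glycine stop; fluorescence Ex 365/Em 440; AC50 from a titration from 0.6 nM upwards.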

[2] = AP1 Signaling Pathway (AID 357); details: ME-180 AP-1-bla reporter, EGF-induced, beta-lactamase ratio, 5 h; at 7.69 µM (top of the series) unless noted;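 further: ME-180 reporter cells stimulated with EGF at its EC50 level; on the % scale 0 is the no-effect control and ±100 the full control effect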
In short: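 Cells are seeded overnight, exposed to compound titrations and an EC50 level of EGF for 5 hours at 37 °C, then loaded with CCF4 dye for 2.5 hours. Beta-lactamase activity under the AP-1 element is read as a blue/green ratio.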

[3] = molecular target: Cytochrome P450 1A2 (Homo sapiens) (UniProt P05177); assay: p450-cyp1a2 (AID 410; calls by dose curve; further: potency means the concentration at half of the fitted maximal effect;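 on activity change, negative = inhibition: -100% = full effect of reference inhibitor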); details: recombinant CYP1A2, luciferin-ME demethylation, luminescence; series mostly up to 57 µM
Sequence of Cytochrome P450 1A2 (Homo sapiens) (P05177 whole entry, looked up): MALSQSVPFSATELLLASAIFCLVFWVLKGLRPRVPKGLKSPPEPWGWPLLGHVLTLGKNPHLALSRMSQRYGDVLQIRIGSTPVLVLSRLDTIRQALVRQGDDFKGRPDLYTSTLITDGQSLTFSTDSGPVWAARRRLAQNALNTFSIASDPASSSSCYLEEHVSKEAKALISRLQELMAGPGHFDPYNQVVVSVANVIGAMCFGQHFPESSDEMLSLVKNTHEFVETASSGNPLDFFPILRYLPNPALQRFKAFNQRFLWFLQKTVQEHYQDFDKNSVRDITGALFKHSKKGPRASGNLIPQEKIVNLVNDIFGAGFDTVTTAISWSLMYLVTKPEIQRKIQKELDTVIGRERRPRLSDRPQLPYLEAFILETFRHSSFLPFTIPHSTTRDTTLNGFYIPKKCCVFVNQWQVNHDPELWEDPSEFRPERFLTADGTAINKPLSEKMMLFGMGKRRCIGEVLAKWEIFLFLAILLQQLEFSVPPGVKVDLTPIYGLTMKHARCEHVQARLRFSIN
In short: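 Read-out is luminescence from luciferin produced by CYP1A2 demethylation of Luciferin-ME (100uM, at Km). Detection reagent stopped the 60 min NADPH-dependent reaction; signals were normalized to 57 uM furafylline.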

[4] = Stat Signaling Pathway (AID 446); details: ME-180 (cervical carcinoma) SIE beta-lactamase reporter, IL-6 stimulated, 5 h; at 7.69 µM (top of the series) unless noted;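 further: ME-180 cervical cancer cells given 40 pM IL-6 alongside compound; SIE-controlled beta-lactamase reporter measured as 460/530 nm FRET emission ratio; on the % scale 0 is the no-effect control and ±100 the full control effect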
In short: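 Overnight-plated ME-180 cells bearing a STAT Inducible Element beta-lactamase reporter; 5 h co-exposure to compound and 40 pM IL-6; values normalized to 300 pM IL-6 and 125 nM JAK inhibitor controls.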

[5] = molecular target: Glucocorticoid receptor (Homo sapiens) (UniProt P04150); assay: GR-EFC Redistribution (AID 451; calls by dose curve; further: potency means the concentration at half of the fitted maximal effect); details: CHO-K1 GR-EFC translocation, beta-gal luminescence, 2 h
Sequence of Glucocorticoid receptor (Homo sapiens) (P04150 whole entry, looked up, the tested form may be a part): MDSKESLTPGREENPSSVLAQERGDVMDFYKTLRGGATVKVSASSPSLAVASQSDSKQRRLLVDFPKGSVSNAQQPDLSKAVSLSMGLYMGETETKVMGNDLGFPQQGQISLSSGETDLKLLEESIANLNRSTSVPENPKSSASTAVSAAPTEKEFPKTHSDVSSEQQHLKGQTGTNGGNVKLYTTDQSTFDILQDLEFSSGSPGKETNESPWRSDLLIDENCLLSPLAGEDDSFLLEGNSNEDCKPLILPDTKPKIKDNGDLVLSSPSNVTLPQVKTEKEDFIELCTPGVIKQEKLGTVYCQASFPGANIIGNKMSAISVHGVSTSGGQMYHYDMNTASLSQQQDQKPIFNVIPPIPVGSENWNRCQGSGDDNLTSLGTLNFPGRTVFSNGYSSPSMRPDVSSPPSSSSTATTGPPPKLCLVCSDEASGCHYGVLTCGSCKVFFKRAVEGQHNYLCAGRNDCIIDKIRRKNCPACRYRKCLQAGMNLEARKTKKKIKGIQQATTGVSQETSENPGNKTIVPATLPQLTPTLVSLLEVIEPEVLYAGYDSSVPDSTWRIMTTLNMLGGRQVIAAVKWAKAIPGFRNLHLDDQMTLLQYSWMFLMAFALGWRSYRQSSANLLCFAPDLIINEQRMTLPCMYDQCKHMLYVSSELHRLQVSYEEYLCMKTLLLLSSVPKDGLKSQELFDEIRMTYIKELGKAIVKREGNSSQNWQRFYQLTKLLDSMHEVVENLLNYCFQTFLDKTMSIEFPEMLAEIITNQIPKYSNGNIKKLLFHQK
In short: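 CHO-K1 cells stably expressing nuclear-localized β-gal enzyme acceptor and GR fused C-terminally to the enzyme donor fragment; ligand-driven nuclear translocation restores β-gal by complementation. Compounds titrated up to 46 uM final, 2 h at 37 °C; luminescence read.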

[6] = molecular target: Mitogen-activated protein kinase 10 (Mus musculus) (UniProt Q61831); assay: JNK3 AlphaScreen Assay (AID 530); details: JNK3 lysate, c-Jun phosphorylation; series mostly up to 57.1 µM;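 further: kinase came from lysate of stimulated human HepG2 cells; signal reports phosphorylation of biotinylated GST-cJun 1-79 at Ser73 with 10 µM ATP; on the % scale 0 is the no-effect control and ±100 the full control effect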
In short: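 Biotinylated GST-cJun(1-79) served as substrate for JNK3 in HepG2 lysates stimulated with IL-1beta and TNF-alpha. ATP was 10 uM final, pH 7.6. Ser73 phosphorylation was quantified by AlphaScreen (680 nm excitation).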

[7] = molecular target: 3',5'-cyclic-AMP phosphodiesterase 4B (Homo sapiens) (UniProt Q07343); assay: qHTS Assay for Inhibitors of PDE-IV (AID 607; active means well fitted activation curve with a large enough effect in the main read-out, with a control signal flat, not every such curve was filed as active; further: % of control where 0% means no effect); details: HEK293 ACTOne CNG channel cells, membrane potential fluorescence; series mostly up to 22.9 µM
Sequence of 3',5'-cyclic-AMP phosphodiesterase 4B (Homo sapiens) (Q07343 whole entry, looked up): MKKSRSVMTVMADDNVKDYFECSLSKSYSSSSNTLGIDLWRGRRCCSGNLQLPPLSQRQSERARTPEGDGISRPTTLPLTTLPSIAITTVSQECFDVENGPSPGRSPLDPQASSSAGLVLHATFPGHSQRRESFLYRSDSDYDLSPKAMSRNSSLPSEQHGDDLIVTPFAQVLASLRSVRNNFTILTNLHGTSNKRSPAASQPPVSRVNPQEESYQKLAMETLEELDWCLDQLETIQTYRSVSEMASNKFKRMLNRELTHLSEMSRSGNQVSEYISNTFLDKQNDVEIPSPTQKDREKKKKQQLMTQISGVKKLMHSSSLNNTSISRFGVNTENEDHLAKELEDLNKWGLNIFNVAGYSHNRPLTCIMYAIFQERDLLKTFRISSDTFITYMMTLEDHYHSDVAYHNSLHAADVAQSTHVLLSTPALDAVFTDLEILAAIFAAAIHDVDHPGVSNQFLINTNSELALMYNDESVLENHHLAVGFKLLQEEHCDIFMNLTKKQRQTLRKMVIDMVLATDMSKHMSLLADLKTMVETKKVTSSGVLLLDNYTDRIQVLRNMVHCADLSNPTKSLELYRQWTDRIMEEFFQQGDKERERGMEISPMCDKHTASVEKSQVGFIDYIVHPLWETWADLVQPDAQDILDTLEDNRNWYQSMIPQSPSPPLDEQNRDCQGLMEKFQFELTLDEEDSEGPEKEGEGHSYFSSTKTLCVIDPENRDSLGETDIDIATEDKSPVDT
In short: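 Live HEK293 cells with a modified cyclic nucleotide-gated (CNG) channel report intracellular cAMP via membrane-potential dye fluorescence (ex 535/em 590 nm). Endogenous PDE-IV was targeted. Compounds were tested at up to 22.9 uM final; RO 20-1724 100 uM served as control.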

[8] = molecular target: Cytochrome P450 3A4 (Homo sapiens) (UniProt P08684); assay: qHTS Assay for Inhibitors and Substrates of Cytochrome P450 3A4 (AID 884; active means well fitted curve in the direction sought with a large enough effect; an effect the other way counts as inactive or inconclusive; further: nearly all actives have a fitted effect of over 50% in size; further: potency means the concentration at half of the fitted maximal effect); details: recombinant CYP3A4, Luciferin-PPXE luminescence; series mostly up to 57.1 µM
Sequence of Cytochrome P450 3A4 (Homo sapiens) (P08684 whole entry, looked up): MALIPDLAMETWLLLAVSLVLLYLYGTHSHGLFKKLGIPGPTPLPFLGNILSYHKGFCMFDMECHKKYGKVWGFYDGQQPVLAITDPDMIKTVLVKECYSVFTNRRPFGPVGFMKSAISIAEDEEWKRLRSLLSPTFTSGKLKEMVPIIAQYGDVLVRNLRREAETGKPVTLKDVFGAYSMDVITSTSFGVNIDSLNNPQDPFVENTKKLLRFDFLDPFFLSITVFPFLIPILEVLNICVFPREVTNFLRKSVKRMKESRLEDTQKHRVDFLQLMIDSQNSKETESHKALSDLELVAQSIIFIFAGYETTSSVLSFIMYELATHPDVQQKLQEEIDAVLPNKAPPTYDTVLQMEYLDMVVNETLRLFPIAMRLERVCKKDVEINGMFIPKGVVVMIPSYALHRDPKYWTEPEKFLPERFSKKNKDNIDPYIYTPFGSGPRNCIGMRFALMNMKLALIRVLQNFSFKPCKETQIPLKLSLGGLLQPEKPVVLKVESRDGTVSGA
In short: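 Luminescent readout of luciferin produced by CYP3A4 (20 nM) dealkylation of Luciferin-PPXE, 25 uM (its KM). NADPH-driven reaction ran 60 min at RT after 10 min compound preincubation; data scaled to 57 uM ketoconazole as 100% inhibition.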

[9] = molecular target: Cytochrome P450 3A4 (Homo sapiens) (UniProt P08684); assay: qHTS Assay for Activators of Cytochrome P450 3A4 (AID 885; active means well fitted curve in the direction sought with a large enough effect; an effect the other way counts as inactive or inconclusive; further: nearly all actives have a fitted effect of over 65% in size; further: potency means the concentration at half of the fitted maximal effect); details: recombinant CYP3A4, Luciferin-PPXE luminescence, 60 min; series mostly up to 57.1 µM
In short: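 Using 20nM recombinant human CYP3A4 in potassium phosphate (200mM), substrate Luciferin-PPXE at 25uM, luminescent luciferin detection followed a 60-min RT NADPH reaction; data scaled to 57 uM ketoconazole.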

[10] = qHTS Assay for Lipid Storage Modulators (AID 1519; calls by dose curve); details: Drosophila S3 cells, BODIPY lipid droplet/cell ratio, laser cytometry, cells loaded with oleic acid; for activity change, negative = inhibition: at 57.5 µM (top of the series)
In short: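 Cells seeded at 5,000 per well were treated with compounds over a concentration series and loaded with oleic acid (400 uM, as added). Lipid droplet fluorescence (488 nm excitation, 500-530 nm channel) was read by laser-scanning cytometry and normalized to 20 uM Triacsin C.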

[11] = Primary qHTS for small molecule stabilizers of the endoplasmic reticulum resident proteome: Secreted ER Calcium Modulated Protein (SERCaMP) assay (AID 1508630; active means well fitted curve in the direction sought with a large enough effect; an effect the other way counts as inactive or inconclusive; further: on the % scale 0 is the no-effect control and ±100 the full control effect); details: SH-SY5Y GLuc-SERCaMP (Gaussia luciferase released on ER calcium loss) secretion, thapsigargin, luminescence; series mostly up to 38.4 µM
In short: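 The SH-SY5Y reporter protocol was run at 3 concentrations up to 38.3 uM (primary) or 11 concentrations (follow-up): 16 h compound, 100 nM thapsigargin for 4 h, then extracellular luciferase luminescence.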

[12] = NFAT Signaling Pathway (AID 444); details: Jurkat NFAT-bla M1, carbachol, beta-lactamase ratio, 5 h; at 7.69 µM (top of the series) unless noted
In short: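 Jurkat cells carrying an NFAT-driven β-lactamase reporter and co-transfected muscarinic M1 receptor were treated with compound plus carbachol (1 uM final, an EC50 level) for 5 h at 37 °C. CCF4 loading followed for 1 h at RT; 460/530 nm ratio gave %activity.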

[13] = molecular target: Cytochrome P450 2C19 (Homo sapiens) (UniProt P33261); assay: qHTS Assay for Inhibitors and Substrates of Cytochrome P450 2C19 (AID 899; active means well fitted curve in the direction sought with a large enough effect; an effect the other way counts as inactive or inconclusive; further: nearly all actives have a fitted effect of over 60% in size; further: potency means the concentration at half of the fitted maximal effect); details: recombinant CYP2C19, luciferin-H EGE luminescence; series mostly up to 57.1 µM
Sequence of Cytochrome P450 2C19 (Homo sapiens) (P33261 whole entry, looked up): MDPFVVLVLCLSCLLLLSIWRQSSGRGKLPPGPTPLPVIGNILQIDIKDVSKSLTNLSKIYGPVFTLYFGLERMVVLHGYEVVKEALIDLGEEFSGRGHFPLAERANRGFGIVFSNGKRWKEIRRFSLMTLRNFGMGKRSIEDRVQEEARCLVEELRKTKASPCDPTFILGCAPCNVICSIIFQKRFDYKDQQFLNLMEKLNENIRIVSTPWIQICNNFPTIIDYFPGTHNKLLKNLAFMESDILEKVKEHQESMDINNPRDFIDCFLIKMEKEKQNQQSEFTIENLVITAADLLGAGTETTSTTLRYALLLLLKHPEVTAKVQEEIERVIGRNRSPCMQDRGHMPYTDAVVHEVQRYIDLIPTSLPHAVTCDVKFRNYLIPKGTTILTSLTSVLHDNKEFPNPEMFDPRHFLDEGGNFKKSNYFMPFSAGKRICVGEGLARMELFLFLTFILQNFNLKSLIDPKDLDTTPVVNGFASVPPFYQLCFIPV
In short: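 NADPH-dependent conversion of Luciferin-H EGE (10uM, at KM) by 5nM enzyme in 50mM KPO4, 60 min at 37C following 10 min compound preincubation. Stopped with luciferin detection buffer; luminescence read after 20 min.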

[14] = molecular target: Glucocorticoid receptor (Homo sapiens) (UniProt P04150); assay: GR-GFP Redistribution (AID 450;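 active means compounds whose dose series gives a full or clear partial fitted curve of increased nuclear translocation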; further: potency means the concentration at half of the fitted maximal effect); details: U2OS GR-GFP nuclear translocation, laser cytometry, 2 h
[15] = molecular target: Cytochrome P450 2C9 (Homo sapiens) (UniProt P11712); assay: qHTS Assay for Inhibitors and Substrates of Cytochrome P450 2C9 (AID 883; active means well fitted curve in the direction sought with a large enough effect; an effect the other way counts as inactive or inconclusive; further: on the % scale 0 is the no-effect control and ±100 the full control effect; nearly all actives have a fitted effect of over 60% in size); details: recombinant CYP2C9, luciferin-H luminescence, 60 min; series mostly up to 57.1 µM
Sequence of Cytochrome P450 2C9 (Homo sapiens) (P11712 whole entry, looked up): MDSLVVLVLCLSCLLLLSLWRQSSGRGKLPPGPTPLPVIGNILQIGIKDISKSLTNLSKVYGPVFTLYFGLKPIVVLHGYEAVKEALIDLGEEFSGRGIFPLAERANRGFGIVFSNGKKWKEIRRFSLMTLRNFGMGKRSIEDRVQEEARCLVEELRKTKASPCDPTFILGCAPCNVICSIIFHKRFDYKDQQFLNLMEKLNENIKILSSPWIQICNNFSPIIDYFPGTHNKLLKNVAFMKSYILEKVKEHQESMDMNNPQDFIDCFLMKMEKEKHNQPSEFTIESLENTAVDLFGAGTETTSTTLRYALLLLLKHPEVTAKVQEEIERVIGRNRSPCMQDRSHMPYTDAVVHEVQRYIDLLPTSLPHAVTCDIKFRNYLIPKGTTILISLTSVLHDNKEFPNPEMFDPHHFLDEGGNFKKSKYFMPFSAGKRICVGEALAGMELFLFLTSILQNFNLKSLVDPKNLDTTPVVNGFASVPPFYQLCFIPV
In short: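 A luminogenic readout tracked human CYP2C9 (10nM) converting deoxyluciferin (100uM, at KM) in 25mM KPO4 during 60 min at 37C with regenerated NADPH. Values normalized to 57uM sulphaphenazole as complete inhibition.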

[16] = molecular target: Cytochrome P450 2D6 (Homo sapiens) (UniProt P10635); assay: qHTS Assay for Inhibitors and Substrates of Cytochrome P450 2D6 (AID 891; active means well fitted curve in the direction sought with a large enough effect; an effect the other way counts as inactive or inconclusive; further: nearly all actives have a fitted effect of over 60% in size; further: potency means the concentration at half of the fitted maximal effect); details: recombinant CYP2D6, luciferin-ME EGE luminescence; series mostly up to 57.1 µM
Sequence of Cytochrome P450 2D6 (Homo sapiens) (P10635 whole entry, looked up): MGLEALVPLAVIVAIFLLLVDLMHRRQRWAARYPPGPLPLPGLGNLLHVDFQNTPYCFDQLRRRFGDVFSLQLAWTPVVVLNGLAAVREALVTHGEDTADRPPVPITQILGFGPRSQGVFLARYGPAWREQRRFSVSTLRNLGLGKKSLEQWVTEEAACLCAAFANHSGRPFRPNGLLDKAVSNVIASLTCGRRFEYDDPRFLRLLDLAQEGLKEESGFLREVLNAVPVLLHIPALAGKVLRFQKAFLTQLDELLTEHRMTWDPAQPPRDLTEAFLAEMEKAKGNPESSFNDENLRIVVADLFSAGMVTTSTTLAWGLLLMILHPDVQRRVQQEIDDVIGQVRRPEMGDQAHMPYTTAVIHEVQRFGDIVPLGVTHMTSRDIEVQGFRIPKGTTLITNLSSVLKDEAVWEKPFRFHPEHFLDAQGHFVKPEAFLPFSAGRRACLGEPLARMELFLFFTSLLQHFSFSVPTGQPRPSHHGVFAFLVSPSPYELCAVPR
In short: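 Luminescent read-out of luciferin formed by 5 nM human CYP2D6 demethylating 30 uM Luciferin-ME EGE (Km level) over 60 min at room temperature after NADPH regeneration addition. Data normalized to full inhibition by 1.43 uM quinidine.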

[17] = molecular target: Ubiquitin carboxyl-terminal hydrolase 1 (Homo sapiens) (UniProt O94782); assay: Inhibitors of USP1/UAF1: Pilot qHTS (AID 504865; active means well fitted curve in the direction sought with a large enough effect; an effect the other way counts as inactive or inconclusive;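 further: rhodamine fluorescence freed from ubiquitin-rhodamine substrate followed over time; top concentration of the series differs between compounds; on the % scale 0 is the no-effect control and ±100 the full control effect; nearly all actives have a fitted effect of over 35% in size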); details: purified USP1/UAF1, Ub-rhodamine cleavage fluorescence; series mostly up to 54.9 µM
In short: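 Kinetic fluorescence assay: 1nM USP1/UAF1, 15 min compound preincubation, then 150nM Ub-Rho; 480/540 nm.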

[18] = measured here: cell count channel max response
[19] = measured here: lipid channel max response

Row | SMILES | Potency [1] | activity change, negative = inhibition [2] | Potency [3] | activity, negative = inhibition [4] | Potency [5] | outcome [6] | Potency [7] | Potency [8] | Potency [9] | activity change, negative = inhibition [10] | max response [10, 18] | max response [10, 19] | Potency [11] | activity change, negative = inhibition [12] | Potency [13] | Potency [14] | Potency [15] | Potency [16] | activity change, negative = inhibition [15] | Potency [17]
1 | O=C(c1csnn1)N1CCC2(CC1)CN(c1ccccn1)C2 | > 11.4 µM (inactive) | -7.48% (inactive) | inactive | -1.49% (inactive) | > 46 µM (inactive) | inactive | inactive | inactive | 25.1 µM (active) | 4.89% (inactive) | 15.6% | 22.2% | inactive |  |  |  |  |  |  | 
2 | O=S(=O)(c1ccccc1)N1CCC[C@@]2(CCN(c3ccccc3)C2)C1 | > 11.4 µM (inactive) | -10.1% (inactive) | 3.98 µM (active) | -4.22% (inactive) | > 46 µM (inactive) |  |  | 5.01 µM (active) | inactive | -16% (inactive) | 5.79% | -9.53% | inactive | -13.8% (inactive) | 0.316 µM (active) |  |  |  |  | 
3 | CC(C)NC(=O)N1CCC2(CC1)CCN(C(=O)c1ccco1)CC2 | > 11.4 µM (inactive) | -2.03% (inactive) | inactive | 8.93% (inactive) |  | inactive | inactive |  |  | 3.89% (inactive) | 8.07% | 11.7% | inactive | 12% (inactive) |  |  |  |  |  | 
4 | Cc1nc2cnc(N(C)C)nc2n(Cc2ccc(F)cc2)c1=O | > 11.4 µM (inactive) | 3.79% (inactive) | 2 µM (active) |  | > 46 µM (inactive) | inactive |  | 0.0251 µM (active) | inactive | 5.88% (inactive) | 15% | 21.5% | inactive | 1.01% (inactive) | 1.58 µM (active) | > 9.22 µM (inactive) | inactive |  |  | 
5 | COC(=O)N1CCC2(CCCN(c3ccc(-c4ccccc4)cc3)C2)CC1 | > 11.4 µM (inactive) | -0.311% (inactive) | 20 µM (active) | 3.59% (inactive) |  | inactive | inactive |  |  | -29.2% (inactive) | 11% | -21.4% | inactive | -18.6% (inactive) |  |  |  |  |  | 
6 | COCC(=O)N1CCC[C@@]2(CCN(C(=O)Nc3cccc(C#N)c3)C2)C1 | > 11.4 µM (inactive) | 0.866% (inactive) | inactive | 2.49% (inactive) | > 46 µM (inactive) | inactive | inactive | inactive |  | 4.94% (inactive) | 13.7% | 21.6% | inactive |  | inactive |  | inactive | inactive |  | 
7 | Cn1cccc1C(=O)N1CCC[C@@]2(CCN(Cc3ccccc3)C2)C1 | > 11.4 µM (inactive) | -8.23% (inactive) | 10 µM (active) |  |  | inactive | inactive |  | inactive | 3.81% (inactive) | 5.36% | 9.58% | inactive | -14.1% (inactive) |  |  |  | 2 µM (active) |  | 
8 | CN(C)c1ccc(-c2nc(N(C)Cc3ccco3)c3ccccc3n2)cc1 | 6.72 µM (active) | 25.1% (inactive) | 0.631 µM (active) | 26.1% (inactive) | > 46 µM (inactive) | inactive | inactive |  | inactive | 10.8% (inactive) | 0.88% | 11.3% | inactive |  |  | > 46 µM (inactive) |  |  | 33.8% [at 2.29 µM] (inactive) | inactive
9 | Cc1nc2cnc(N3CCOCC3)nc2n(CCC#N)c1=O | > 11.4 µM (inactive) | 2.45% (inactive) | 12.6 µM (active) | 21.2% (inactive) | > 46 µM (inactive) | inactive |  |  |  | 5.38% (inactive) | 1.22% | 11.9% | inactive |  |  | > 9.22 µM (inactive) |  |  |  | 
10 | O=C(c1ccncc1)N1CCC2(CC1)CN(c1cccc(-c3ccccc3)c1)C2 | > 11.4 µM (inactive) | -2.83% (inactive) | 15.8 µM (active) |  | > 46 µM (inactive) |  | inactive | 7.94 µM (active) | inactive | -2.24% (inactive) | 13.1% | 11.3% | inactive | 7.15% (inactive) |  |  |  |  |  | 
11 | Cc1noc(C)c1C(=O)N1CCC2(CC1)CCN(c1cccc(-c3ccccc3)c1)CC2 | > 11.4 µM (inactive) | -13.8% (inactive) | inactive |  | > 46 µM (inactive) | inactive | inactive | inactive |  | -7.36% (inactive) | -11.4% | -15.8% | inactive | -2.13% (inactive) | inactive |  | inactive | inactive |  | 
12 | COc1ccc(NC(=O)N2CCCC3(CCN(C(=O)c4csnn4)CC3)C2)cc1 | > 11.4 µM (inactive) | -1.51% (inactive) | inactive | -9.13% (inactive) |  | inactive | inactive |  | inactive | 6.81% (inactive) | 11.2% | 22.4% | inactive | -2.25% (inactive) |  |  |  |  |  | 
13 | COc1ncc2nc(-c3cc(F)cc(F)c3)c(=O)n(CCC#N)c2n1 | > 11.4 µM (inactive) | 2.61% (inactive) | 6.31 µM (active) | -7.47% (inactive) | > 46 µM (inactive) | inactive | inactive |  | inactive | 5.74% (inactive) | 17.3% | 25.6% | inactive |  |  | > 9.22 µM (inactive) |  |  |  | 
